PubChem BioAssay (NCI)
This is part of a sample that, as a whole, favours compounds with a hit. Of some 83,000 tested, about 20% had one in any assay.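 Percent growth is the endpoint: 0 to 100 indicates growth inhibition (40 means 60% inhibition), 0 means no net growth, and negative values indicate cell death.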 Unmarked numbers belong to inactive results. Activity calls are given as the source filed them. Rule for the calls: active = growth percent below 10; inactive = the rest.

What was measured:
Assay in all cases: NCI-60 one-dose screen, 48 h (100 = growth as untreated, 0 = no growth, -100 = all killed)
Settings in all cases: 10 µM unless noted
NCI-H23 lung = test system: NCI-H23 lung
NCI-H226 lung = test system: NCI-H226 lung
HOP-62 NSCLC = test system: HOP-62 NSCLC
NCI-H460 lung = test system: NCI-H460 lung
HOP-92 NSCLC = test system: HOP-92 NSCLC
NCI-H522 lung = test system: NCI-H522 lung
A549/ATCC NSCLC = test system: A549/ATCC NSCLC
786-0 renal = test system: 786-0 renal
COLO 205 colon = test system: COLO 205 colon

Compound | growth (NCI-H23 lung) | growth (NCI-H226 lung) | growth (HOP-62 NSCLC) | growth (NCI-H460 lung) | growth (HOP-92 NSCLC) | growth (NCI-H522 lung) | growth (A549/ATCC NSCLC) | growth (786-0 renal) | growth (COLO 205 colon)
CN1C(=O)N(C)C2C1NN=c1s/c(=C\C=C\c3ccccc3)c(=O)n12 (centres undefined) | 64.3% | 61.9% | 67.3% | 23.3% | 63.9% | 38.7% | 52.7% | 71.3% | 42.1%
COc1cc2c(=O)n(C3CCCCCC3)c3c4cc[nH]c4ncc3c2cc1OC | 77.1% | 43.9% | 59% | 72.4% | 59.1% | 65.4% | 79.7% | 90.2% | 79.9%
O=C1NC(=C(Cl)Cl)/C(=N/S(=O)(=O)N2CCC(C3(C(F)(F)F)N=N3)CC2)N1 | 45.3% | 106% | 104% | 100% | 87% | -58% (active) | 106% | 103% | 26%
N/C(=N\C(N)=N\c1nc2ccccc2s1)c1cccc(Br)c1 | 77% | 71.6% | -0.459% (active) | 76.4% | 96.7% | 80% | -40.6% (active) | 98.4% | 115%
Clc1ccc(-c2nc3ccccc3s2)cc1Cl | 94.2% | 87.2% | 104% | 96.4% | 84.1% | 82.7% | 97.7% | 103% | 111%
Cc1ccc2nc(Cl)cc(=O)n2c1 | 107% | 108% | 100% | 113% | 104% | 116% | 113% | 100% | 108%
C=C(C)[C@@H]1C[C@@H]2Cc3cc(Cl)ccc3N1O2 | 99.8% | 101% | 93.4% | 102% | 25.2% | 116% | 95.4% | 102% | 105%
O=C1/C(=C/c2ccc([N+](=O)[O-])cc2)CN(C(=O)CCN2CCC(=NO)CC2)C/C1=C\c1ccc([N+](=O)[O-])cc1 | 0.382% (active) | 15.1% | -21.9% (active) | -46.3% (active) | -10.4% (active) | -76.8% (active) | 21.3% | -37.1% (active) | -65.3% (active)
Nc1cccc(Cl)c1N | 85.2% | 101% | 108% | 101% | 106% | 71.1% | 109% | 110% | 104%
O=C(/C=C\c1cccc([N+](=O)[O-])c1)/C=C/c1cccc([N+](=O)[O-])c1 | 92.3% | 105% | 97.2% | 93.5% | 84.3% | 88.2% | 97.1% | 86.3% | 103%
ClC(Cl)c1nc(-c2ccccc2)nc2cc(-c3ccccc3)nn12 | 51.5% | 89.9% | 44.4% | 74.9% | 62.8% | 97.1% | 46.1% | 80.1% | 59.5%
COc1ccc(C2C=C(c3ccc(Cl)cc3)N=C3SC=C(C)N32)c(Br)c1 (centres undefined) | 50.1% | 59.5% | 30.5% | 13.4% | 95.6% | 23% | 36.9% | 47.2% | 18.6%
CC(C)NCCCNC1=C(Cl)C(=O)c2ccccc2C1=O | 16.3% | 93.1% | 98.3% | 87.2% | 110% | 91.9% | 81.7% | 113% | 95.4%
N#Cc1ccc(N2Cc3ccccc3OC3=C2C(=O)c2c(O)ccc(O)c2C3=O)cc1 | 14.2% | 10.4% | 16% | 46.9% | -66.2% (active) | -75.6% (active) | 72.9% | -42.9% (active) | -69.3% (active)
Cc1ccc(Nc2nnc(-c3ccc(Cl)cc3)o2)c(C)c1 | 84.4% | 99.6% | 81.8% | 97.1% | 107% | 41% | 79.2% | 89.3% | 81.4%
O=S(=O)(c1ccc(OCCO)cc1)c1ccc(OCCO)cc1 | 106% | 106% | 114% | 104% | 87.2% | 82.7% | 101% | 112% | 132%
C=C[C@@H]1C[C@H](O)Cc2ccccc2N1 | 104% | 111% | 99.2% | 107% | 137% | 121% | 95.4% | 112% | 117%
CCOC(=O)c1ccc2c(c1)nc(-c1ccc(OCc3ccccc3)c(OC)c1)n2-c1cc(C(C)(C)C)[nH]n1 | 88.1% | 91.6% | 91.4% | 74.9% | 93.5% | 67.8% | 59.3% | 98.7% | 67.4%
CCCCOc1ccc(/C=C2/SC(N3CCOCC3)=NC2=O)cc1OCC | 98.6% | 92% | 104% | 99.5% | 70.7% | 75% | 96% |  | 113%
Cc1nc2cncc(C#Cc3cncc(C(=O)Nc4ccc(CN5CCN(C)CC5)c(C(F)(F)F)c4)c3)c2nc1C | 7.45% (active) | -28.7% (active) | -17.4% (active) | 13.9% | -40.5% (active) | 10.2% | 31% | 29.6% | -12.3% (active)
COc1ccc2c(c1)[nH]c(=O)c1c3cc(OC)ccc3cn21 | 41.4% | 30.1% | 20% | -33% (active) | 45.1% | 13% | -2.59% (active) | 28.7% | -14.1% (active)
CCCCCCCCCCCC(=O)NCCC[N+](C)(C)CC(=O)[O-] | 93.2% | 93.8% | 97.3% | 104% | 79.1% | 80% | 105% | 93.5% | 88.7%
N=c1ccc2nc3ccc(N)cc3sc-2c1 | 12.8% | 87.8% | 15% | 43.6% | 40.6% | 12.8% | 7.01% (active) | 59.1% | 0.589% (active)
COc1cc(/C(C#N)=C/c2ccc3c(c2OC)OCO3)cc2c1OCO2 | 30.9% | 89.9% | 31.2% | 9.09% (active) | 61.2% | -19.1% (active) | 27.9% | 33.7% | -3.05% (active)
N[C@@H]1CCN(C(=O)c2cc3cc(Cl)c(F)c(F)c3[nH]2)C1 | 92.8% | 75% | 84.4% | 99.8% | 74.1% | 80.1% | 93.6% | 86.6% | 110%
CC(C)CSc1nc(NN)c(C#N)c(-c2ccccc2)n1 | 99.7% | 89.1% | 94.1% | 97.4% | 108% | 88.2% | 105% | 98.4% | 111%
CC12CCCC(CC(=O)c3[nH]c4ccccc4c31)C2 (centres undefined) | 33.5% | 60.8% | 28.2% | 7.52% (active) | 47% | 2.33% (active) | 27.7% | 41.4% | 7.12% (active)
COc1ccc(C(=O)c2cc(OC)c(OC)c(OC)c2OC)cc1O | 44.2% | 86.8% | 42% | 13.7% | 60.4% | -0.0983% (active) | 50.6% | 51% | 86%
CCc1cnc(=S)n(-c2ccccc2)c1 | 88.5% | 110% | 103% | 116% | 97.8% | 105% | 98.3% | 99.9% | 120%
O=C(/C=C/c1c[nH]c2ccccc12)c1ccc(O)c(CN2CCN(c3ccc(F)cc3)CC2)c1 | 99.8% | 100% | 95.9% | 106% | 95.5% | 102% | 99.5% | 103% | 109%
